In the library only some 6.9% were active in any assay of this set; here they are far more common.
NS3h inh CB = hepatitis C NS3 helicase inhibition, primary screen. 16,000 compounds, 1.6% hits. NS3h Cy5-dT15 DNA binding, fluorescence polarization. inhibition, % at 100 µM;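 active = inhibition above the average over every tested compound plus 3 SD, cut at about 40% in these data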
Cy5 interf NS3h = counter-screen for HCV NS3 helicase inhibitors: fluorescence interference | Cy5-dT15 DNA with NS3h; actives lie on both sides; signal over control mean, under 1 quenches | fluorescence interference ratio at 100 µM | 16,000 compounds, 6% hits;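 active = compound fluorescence over control fluorescence at most 0.8, a quencher, or at least a set upper limit, an enhancer; inactive = ratio between 0.8 and the set upper limit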
HCV NS3h conf = hepatitis C NS3 helicase inhibition, confirmation. shares compounds with NS3h inh CB. NS3h binding to Cy5-dT15 DNA, fluorescence polarization. inhibition, % at 100 µM. 240 compounds, 20% hits;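 active = percent inhibition of 50% or more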
SSB-DNA FP CB = disrupts E. coli SSB binding to DNA in counter-screen | shares compounds with NS3h inh CB | E. coli SSB binding Cy5-dT15, fluorescence polarization | inhibition, % at 100 µM | 240 compounds, 40% hits;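 active = inhibition of at least 50%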;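 note: displacers lower Cy5 polarization so higher inhibition means more SSB displaced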
Target sequence (P0AGE0 whole entry, looked up): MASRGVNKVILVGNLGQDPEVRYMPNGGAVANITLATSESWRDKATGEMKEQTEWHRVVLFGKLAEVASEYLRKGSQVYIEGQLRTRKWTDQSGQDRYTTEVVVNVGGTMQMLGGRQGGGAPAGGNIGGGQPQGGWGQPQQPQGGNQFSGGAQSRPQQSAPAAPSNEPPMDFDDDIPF
Cy5 SSB interf = counter-screen for HCV NS3 helicase inhibitors: fluorescence interference; Cy5-dT15/E. coli SSB fluorescence interference; actives lie on both sides; shares compounds with NS3h inh CB; 240 compounds, 8% hits; fluorescence interference ratio at 100 µM;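 active = fluorescence interference ratio at or above 1.2, signal boosting, or at or below 0.8, signal quenching; inactive = ratio between 0.8 and 1.2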;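 note: ratio of compound well signal to mean negative control signal so 1 means no effect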
Cy5 fluor confirm = confirmation counter-screen for HCV NS3 helicase inhibitors: fluorescence interference. shares compounds with NS3h inh CB. fluorescence interference ratio at 100 µM, hits read low. Cy5-dT15 DNA/NS3h fluorescence interference counterscreen. 240 compounds, 44% hits. AID 720489;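 active = fluorescence interference ratio at or below 0.8 quencher or at or above a set limitenhancer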;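 note: ratio of compound fluorescence to mean of negative controls so 1 means no interference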
Starred values were filed as active, the others as inactive; nt = no result given.

SMILES	NS3h inh CB	Cy5 interf NS3h	HCV NS3h conf	SSB-DNA FP CB	Cy5 SSB interf	Cy5 fluor confirm
O=C1C2C3C=CC(C3)C2C(=O)N1c1ccc(-c2ccnc(-c3ccc(N4C(=O)C5C6C=CC(C6)C5C4=O)cc3)n2)cc1 (stereo not given)	7	0.97	nt	nt	nt	nt
CCOc1cc(OCC)cc(C(=O)Nc2cc(Cl)cc(Cl)c2)c1	2	0.93	nt	nt	nt	nt
Cc1ccc(OCCOc2ccc(Cl)cc2/C=C2/SC(=S)N(C)C2=O)cc1	46*	0.91	1	10	1.1	0.8*
Cc1ccc2c(c1)C1C=CCC1C(C(=O)O)N2 (stereo not given)	94*	1.2*	75*	106*	1.4*	0.92
O=C(NC(=S)Nc1ccc([N+](=O)[O-])cc1Cl)c1ccco1	2	0.93	nt	nt	nt	nt
CCOc1ccc(-c2cc(C)n3nc(C(=O)Nc4cc(OC)c(Cl)cc4OC)cc3n2)cc1	-9	1.1	nt	nt	nt	nt
O=C1C=CC(=O)N1c1cccc(Cl)c1	55*	1	48	9	0.97	0.89
O=C(Nc1ccc(Cl)cc1)c1ccc2c(c1)OCCO2	27	1.1	62*	76*	1.1	0.96
COc1ccccc1C1SCCN1C(=O)/C=C\C(=O)O (stereo not given)	6	1.1	nt	nt	nt	nt
COc1cc(C=C2C(=O)N(C)C(=O)N(C)C2=O)ccc1OCc1ccccc1Cl	5	1	nt	nt	nt	nt
Cc1c(C(=O)O)cccc1-n1c(C)ccc1C	97*	1.4*	67*	106*	0.94	0.95
CCOC(=O)c1ccc(-c2ccc(/C=C3/C(=O)NC(=O)N(c4ccccc4)C3=O)o2)cc1	24	0.92	nt	nt	nt	nt
CC1=NN(c2ccc(C(=O)O)cc2)C(=O)/C1=C\c1ccc(-c2cccc(C(=O)O)c2)o1	31	1	nt	nt	nt	nt
CC1CN(C(=O)c2ccc([N+](=O)[O-])cc2)CC(C)O1 (stereo not given)	-9	0.95	nt	nt	nt	nt
CC1=C(C#N)c2nc(N)c(C#N)c(C)c2/C1=C/c1ccc(-c2cccc(C(=O)O)c2)o1	121*	1.1	71*	152*	0.86	0.99
COc1ccccc1C/C(N)=N\OC(=O)c1cccc(I)c1	8	0.84	nt	nt	nt	nt
CCc1ccc(N2N=C(C)/C(=C\c3cc(Br)c(O)c(OC)c3)C2=O)cc1	5	0.84	nt	nt	nt	nt
O=C(Nc1cccc(Oc2ccc(C(=O)O)c(C(=O)O)c2)c1)c1ccc(-c2ccccc2)cc1	52*	1.1	16	19	0.9	0.74*
CCOC(=O)c1sc(NC(=O)c2nn3c(c2Cl)NC(c2cccs2)CC3C(F)(F)F)c(C(=O)OCC)c1C (stereo not given)	16	1	nt	nt	nt	nt
COc1ccc(CC(=O)O/N=C(/N)c2ccc(Br)cc2)cc1OC	7	1	nt	nt	nt	nt
CCc1ccc(C(=O)CC2(O)C(=O)Nc3ccccc32)cc1 (stereo not given)	0	1	nt	nt	nt	nt
O=C1NC(=O)N(c2ccccc2)C(=O)/C1=C\c1ccc(-c2ccc([N+](=O)[O-])cc2Cl)o1	-3	0.82	nt	nt	nt	nt
O=C(O)CCCCCN1C(=O)C(=O)C(=C(O)c2ccc(Cl)cc2)C1c1cccc(F)c1 (stereo not given)	15	0.93	nt	nt	nt	nt
O=C1NC(=O)N(c2ccc(Cl)cc2)C(=O)/C1=C/c1ccc(I)o1	56*	1.3*	26	78*	1.1	0.82
COc1cc(C(=O)NCCC(C)C)c([N+](=O)[O-])cc1OC	3	0.98	nt	nt	nt	nt
O=[N+]([O-])c1ccc2c(c1)C1C=CCC1C(c1cccc(Cl)c1Cl)N2 (stereo not given)	7	0.97	nt	nt	nt	nt
O=C1NC(=O)N(c2ccc(Cl)cc2)C(=O)/C1=C/c1ccc(-c2ccc(Cl)c(C(=O)O)c2)o1	67*	1.1	63*	77*	0.94	0.85
Cc1cccc(N2C(=O)NC(=O)/C(=C\c3cc(Br)c(O)c([N+](=O)[O-])c3)C2=O)c1	32	0.99	32	62*	0.93	0.75*
COc1ccc(NC(=O)C2CC(=O)N(c3ccc(Br)cc3)C2)cc1 (stereo not given)	18	1.1	nt	nt	nt	nt

Source: PubChem
